For 35 compounds, outcome results are on record in PubChem BioAssay AID743314 (Broad Institute, 2014).

SMILES strings stand for the structures. Measured potencies and affinities stand elsewhere. Results filed as inconclusive are left out. Active and inactive are the calls of the source.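 The calls were made as follows: active = fitted half-maximal concentration no higher than twice the top tested dose, in every repeat run; inconclusive = repeat runs disagree, poor fit, or flat partial inhibition; inactive = the rest.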

For this test, the target named is Endoplasmic reticulum aminopeptidase 1 (Homo sapiens) (UniProt Q9NZ08). The test can be described thus: inhibition of human ERAP1 enzyme activity – biochemical, cherry-pick, set 2, plate reader, dose response (AID 743314). As to conditions: Recombinant ERAP1, Leu-AMC fluorescence, 60 min; series mostly up to 11 µM.
Chain of Endoplasmic reticulum aminopeptidase 1 (Homo sapiens) (Q9NZ08 whole entry, looked up): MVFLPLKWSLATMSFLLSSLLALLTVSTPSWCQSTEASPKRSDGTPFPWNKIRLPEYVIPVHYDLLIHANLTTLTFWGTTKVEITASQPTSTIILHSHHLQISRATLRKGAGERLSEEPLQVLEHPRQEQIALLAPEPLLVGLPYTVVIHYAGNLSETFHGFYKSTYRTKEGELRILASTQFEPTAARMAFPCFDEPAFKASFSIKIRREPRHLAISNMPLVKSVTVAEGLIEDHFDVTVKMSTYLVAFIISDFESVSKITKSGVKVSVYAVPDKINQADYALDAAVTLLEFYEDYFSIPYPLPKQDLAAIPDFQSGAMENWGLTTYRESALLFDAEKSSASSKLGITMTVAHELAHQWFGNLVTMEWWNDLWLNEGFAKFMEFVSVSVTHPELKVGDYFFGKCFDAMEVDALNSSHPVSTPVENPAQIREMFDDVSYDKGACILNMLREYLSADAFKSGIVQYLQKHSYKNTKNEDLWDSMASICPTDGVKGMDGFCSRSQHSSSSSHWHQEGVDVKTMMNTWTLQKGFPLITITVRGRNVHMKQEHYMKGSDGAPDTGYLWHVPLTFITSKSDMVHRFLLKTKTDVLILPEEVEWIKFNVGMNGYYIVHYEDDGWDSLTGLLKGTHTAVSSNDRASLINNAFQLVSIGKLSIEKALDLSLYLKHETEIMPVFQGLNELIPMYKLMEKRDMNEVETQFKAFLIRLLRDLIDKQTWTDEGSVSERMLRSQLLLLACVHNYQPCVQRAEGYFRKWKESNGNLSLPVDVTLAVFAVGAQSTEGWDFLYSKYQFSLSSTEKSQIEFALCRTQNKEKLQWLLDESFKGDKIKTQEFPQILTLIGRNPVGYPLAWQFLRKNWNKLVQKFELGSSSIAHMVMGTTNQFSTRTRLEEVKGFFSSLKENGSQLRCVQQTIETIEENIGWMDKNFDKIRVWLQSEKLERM
For `C[C@H]1CCCCO[C@H](CN(C)C)[C@@H](C)CN([C@@H](C)CO)C(=O)c2cc(NS(=O)(=O)c3ccc(Cl)cc3)ccc2O1`, the outcome was inactive.
As for `CCOc1ccccc1-n1nnnc1SCC(=O)NC(=O)Cc1ccccc1`, the outcome was inactive.
Take `O=S(=O)(O)c1ccc(N2N=C(c3ccccc3)CC2c2ccccc2)cc1` (stereo not given): the result was inactive.
Take `O=C(c1ccc(F)cc1)N1CC2(C1)[C@H](c1ccccc1)[C@@H](CO)N2Cc1ccccn1`: the outcome was inactive.
The result for `CCCC#Cc1ccc2c(c1)O[C@H](CN(C)Cc1ccncc1)[C@@H](C)CN([C@H](C)CO)S2(=O)=O` reads “inactive”; that for `C[C@@H]1CCCCO[C@H](CN(C)C)[C@H](C)CN([C@@H](C)CO)C(=O)c2cc(NS(=O)(=O)c3ccc(Cl)cc3)ccc2O1`, “inactive”; that for `O=C(CC1CC1)N1[C@H](CO)[C@H](c2ccccc2)C12CN(Cc1cc(F)ccc1F)C2`, “inactive”.
With `COc1ccc(NC(=O)Nc2ccc3c(c2)C(=O)N([C@@H](C)CO)C[C@@H](C)[C@H](CN(C)Cc2ccc(C(=O)O)cc2)OCCCC[C@H](C)O3)cc1`, the result was inactive.
The entry for `C[C@@H]1CN([C@H](C)CO)C(=O)c2cc(NS(=O)(=O)c3ccc(Cl)cc3)ccc2O[C@@H](C)CCCCO[C@@H]1CN(C)C` is “inactive”; for `CCOc1ccccc1N1CCN(C(=O)C2=CC=CN3CCS(=O)(=O)N=C23)CC1` it is “inactive”; for `Cn1c(=O)[nH]c(=O)c2c1[nH]c(=S)n2Cc1ccccc1` it is “inactive”.
In the case of `COc1ccc2c3c(n(C)c2c1)[C@H](CO)N(C)CC31CN(C(=O)c2cccnc2)C1`, the outcome was inactive.
The entry for `C[C@@H]1CN([C@H](C)CO)C(=O)c2cccc(NC(=O)Nc3ccccc3)c2O[C@@H]1CN(C)Cc1ccc(C(=O)O)cc1` is “inactive”; for `CC(Nc1ccc(F)cc1)=[N+](C)CCNS(=O)(=O)c1ccc(Cl)cc1` it is “inactive”; for `CCn1c(SCC(=O)NCc2ccccc2)nnc1C(CO)NC(=O)c1ccccc1` (stereo not given) it is “inactive”.
Take `C/C=C/c1ccc([C@H]2[C@@H](CO)N(CC3CCOCC3)C23CN(S(=O)(=O)CC)C3)cc1`: the outcome was inactive.
The entry for `CN(C)C(=O)c1cccc(-c2ccc3c(c2)[C@H]2[C@H](CCN2Cc2nccs2)[C@@H](CO)N3)c1` is “inactive”; for `CCN(CC)c1ccc2c(C)c(Cl)c(=O)oc2c1` it is “inactive”; for `C[C@@H]1CCCCO[C@H](CN(C)C)[C@@H](C)CN([C@@H](C)CO)C(=O)c2cc(NS(=O)(=O)c3ccc(Cl)cc3)ccc2O1` it is “inactive”.
Turning to `O=C(C[C@H]1CC[C@@H](NC(=O)Cc2ccccn2)[C@@H](CO)O1)NCCCN1CCOCC1`, the result was inactive.
Regarding `COc1ccc(CN(C)C[C@@H]2OCCCC[C@H](C)Oc3ccc(NS(=O)(=O)c4cccs4)cc3C(=O)N([C@H](C)CO)C[C@H]2C)cc1`, the outcome was inactive.
The result for `COc1ccc(CN(C)C[C@@H]2OCCCC[C@H](C)Oc3ccc(NS(=O)(=O)c4cccs4)cc3C(=O)N([C@H](C)CO)C[C@@H]2C)cc1` reads “inactive”; that for `O=C(NCCN1CCCC1)[C@H]1[C@H](CO)[C@H]2Cn3c(cccc3=O)[C@@H]1N2C(=O)NC1CCCC1`, “inactive”.
The result for `C[C@H]1CN([C@@H](C)CO)C(=O)CCCn2cc(nn2)CO[C@@H]1CN(C)Cc1ccccc1` reads “inactive”; that for `C[C@@H]1CN([C@H](C)CO)C(=O)c2cccc(NS(=O)(=O)c3ccc(Cl)cc3)c2O[C@@H]1CN(C)C(=O)Nc1ccccc1`, “inactive”.
The result for `O=c1cc(CN2CCOCC2)c2cc(Cl)c(O)cc2o1` reads “inactive”; that for `CC(OC(=O)c1cc(=O)[nH]c2ccccc12)C(=O)Nc1ccccc1F` (stereo not given), “inactive”.
Take `CCOc1ccc(NC(=O)C2CCCN2C(=O)Oc2ccccc2)cc1` (stereo not given): the outcome was inactive.
For the compound `COc1ccc(S(=O)(=O)NC[C@@H]2CC[C@H]3[C@H](CN3Cc3cc(F)ccc3F)O2)cc1`, the result was inactive.
Consider `COc1ccccc1-c1cc(-c2ccccc2)nc(SCC(=O)O)c1C#N`, for which the outcome was inactive.
`O=C(O)c1ccccc1NS(=O)(=O)c1cccc(NS(=O)(=O)c2cc(Br)ccc2Br)c1`: the outcome was inactive.
In the case of `CN1[C@H](C(=O)N2CCCCC2)[C@@H](CO)[C@@H]2Cn3c(ccc(/C=C/c4ccccc4)c3=O)[C@@H]21`, the outcome was inactive.
As for `COc1ccc(NC(=O)N[C@@H]2CC[C@@H](CCn3cc(-c4ccc(F)cc4)nn3)O[C@H]2CO)cc1`, the result was inactive.
For the compound `CCN1CCN(c2ccc(S(=O)(=O)N3CCCCC3)cc2NC(=O)c2ccccc2)CC1`, the outcome was inactive.
For the compound `O=C(Cc1ccccn1)N1CC(=O)N2[C@@H](CO)[C@H](c3ccc(C#CC4CCCC4)cc3)[C@@H]2C1`, the outcome was inactive.
